PubChem BioAssay (NCATS)
Inconclusive results are not listed. The source made the active and inactive calls. Calls follow the shape of the dose curve; as a rule, active = well fitted inhibition curve with a large enough effect; inconclusive = small, poorly fitted or top-dose-only effect; inactive = no such curve, though single readings can be large or run the other way.

Assay: Primary qHTS for inhibitors of nuclear receptor binding SET domain protein 2 (NSD2) in an RCH-ACV wild type WT cells (2C) (AID 1645877); also: nearly all actives have a fitted effect of over 70% in size
Conditions: RCH-ACV (leukaemia line) NSD2 WT (2C) viability, CellTiter-Glo, 72 h; series mostly up to 44.9 µM; activity change, negative = cell killing: at the top concentration
% is scaled to controls: 0 for no effect and ±100 for the full control effect.

SMILES | activity change, negative = cell killing | outcome
CC(=O)OCC(=O)O[C@@H]1[C@H]2[C@@H](OC(=O)c3ccccc3)[C@@H](C)C[C@]2(O)[C@H](OC(C)=O)C2(C)[C@H]3CC(C)(C)C(=O)[C@@H]3CC1(OC(C)=O)[C@@H]2OC(C)=O (some centres undefined) | -3.86% [at 17.3 µM] (inactive) | 
CC12CC34C=CC(=O)C(C)(CCC(=O)O)C3C(CC1C4)O2 (centres undefined) | -5.35% (inactive) | 
CCC(CCO[C@@H]1O[C@H](CO[C@H]2OC[C@](O)(CO)[C@H]2O)[C@@H](O)[C@H](O)[C@H]1O)C(C)(C)O (some centres undefined) |  | inactive [at 17.3 µM]
C=C[C@@]1(C)CC(=O)C2[C@](C)(O1)[C@@H](OC(C)=O)[C@@H](O)[C@H]1C(C)(C)CCC[C@]21C (some centres undefined) |  | inactive [at 9.23 µM]
C[C@@H]1C/C=C/C=C\C=C\C=C\[C@H](O[C@@H]2O[C@H](C)[C@@H](O)[C@H](N)[C@@H]2O)C[C@@H]2O[C@](O)(C[C@@H](O)C[C@H]3O[C@@H]3/C=C/C(=O)O1)C[C@H](O)[C@H]2C(=O)O | -15.6% [at 17.3 µM] (inactive) | 
CC[C@H]1OC(=O)[C@H](C)[C@@H](OC2C[C@@](C)(OC)[C@@H](O)[C@H](C)O2)[C@H](C)[C@@H](OC2O[C@H](C)C[C@H](NC)[C@H]2O)[C@](C)(O)C[C@@H](C)CN(C)[C@H](C)[C@@H](O)[C@]1(C)O (some centres undefined) | -13.7% (inactive) | 
CC(=O)OC1C=C(C(=O)O)C2(CO)CCC(C)C(C)(CCc3ccoc3)C2C1 (centres undefined) |  | inactive [at 17.3 µM]
CC1=CC(=O)CC(C)(C)C1CCC(C)OC1OC(COC(=O)c2cc(O)c(O)c(O)c2)C(O)C(O)C1O (centres undefined) | 0.885% [at 17.3 µM] (inactive) | 
C[C@@H]1O[C@@H](O[C@H]2[C@H](OC(=O)C34CCC(C)(C)CC3C3=CCC5C6(C)CC(O)C(O[C@@H]7O[C@H](CO)[C@@H](O)[C@H](O)[C@H]7O)C(C)(C(=O)O)C6CCC5(C)C3(CO)CC4)O[C@H](C)[C@H](O)[C@@H]2O)[C@H](O)[C@H](O)[C@H]1O[C@@H]1OC[C@@H](O)[C@H](O)[C@H]1O (some centres undefined) |  | inactive [at 9.23 µM]
COc1cc(C2Oc3c(OC)cc(CCCO[C@@H]4O[C@H](CO)[C@@H](O)[C@H](O)[C@H]4O)cc3C2CO)ccc1O (some centres undefined) | -23.5% [at 17.3 µM] (inactive) | 
CC1(C)CCCC2(C)C3=C(C(=O)OC3O)C(O)CC12 (centres undefined) |  | inactive
CC(C)NC[C@H](O)COc1ccc(CCOCC2CC2)cc1 | 3.57% (inactive) | 
CC(=O)N1c2ccccc2C2(O)CC3C(=O)NC(CC(C)C)C(=O)N3C12 (centres undefined) |  | inactive
CC1OC(OC2C(O)C(C(=O)O)OC(OC3CCC4(C)C(CCC5(C)C4C=CC4=C6CC(C)(C)CC(O)C6(C)CCC45C)C3(C)C)C2OC2OCC(O)C(O)C2O)C(O)C(O)C1O (centres undefined) |  | inactive [at 9.23 µM]
